A short description of test [1]: compound effects on lung adenocarcinoma cell viability – A549, calcein-AM fluorescence, 48 h, basal, profiling panel (AID 1162). Note: test concentration not given here. Particulars: higher = more signal.
Test [2] can be described thus: compound effects on differentiated 3T3-L1 adipocyte viability – cell-based, 3T3-L1 adipocytes, calcein-AM fluorescence, 48 h, basal, profiling panel (AID 1163). Note: test concentration not given here. Particulars: 3T3-L1 adipocytes viability, higher = more signal.
A short description of test [3]: compound effects on hepatocellular carcinoma cell viability – HepG2, calcein-AM fluorescence, 48 h, basal, profiling panel (AID 1164). Note: test concentration not given here. Particulars: higher = more signal.
Test [4] is described as follows: compound effects on multiple myeloma cell viability – MM1S, calcein-AM fluorescence, 48 h, basal, profiling panel (AID 1165).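 Note: viability of MM1S multiple myeloma cells under basal unstimulated conditions; test concentration not given here.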 Particulars: higher = more signal.
A short description of test [5]: calcein-AM signal in unstimulated myeloma cells – cell-based, calcein-AM fluorescence, 48 h, PK04 Diversity Set, profiling panel (AID 1166).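 Note: cells grown under basal conditions without added stimulus; test concentration not given here.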 Particulars: RPMI8226 myeloma viability, higher = more signal.
A short description of test [6]: JC-1 mitochondrial signal, unstimulated HepG2 cells – cell-based, JC-1 fluorescence, 24 h, 100 nL compound, profiling panel (AID 1167). Note: test concentration not given here. The following applies: HepG2 mitochondrial potential, higher = more signal.
Test [7] is described as follows: JC-1 mitochondrial signal, unstimulated adipocytes – cell-based, JC-1 fluorescence, 3T3-L1 adipocytes, 24 h, 100 nL compound, profiling panel (AID 1168). Note: test concentration not given here. The following applies: JC-1 mitochondrial fluorescence, higher = more signal, called active from +8 up or from −8 down.
Test [8] in a line: JC-1 mitochondrial signal, unstimulated myeloma cells – cell-based, JC-1 fluorescence, RPMI8226, 24 h, 100 nL compound, profiling panel (AID 1169). Note: test concentration not given here. Particulars: JC-1 mitochondrial potential fluorescence, higher = more signal.
The nature of test [9]: JC-1 mitochondrial signal, unstimulated MM1S myeloma – cell-based, JC-1 fluorescence, 24 h, 100 nL compound, profiling panel (AID 1170). Note: test concentration not given here. Particulars: MM1S mitochondrial potential, higher = more signal.
Test [10] can be described thus: resazurin metabolic signal in A549 cells – cell-based, resazurin fluorescence, 24 h, PK04 Diversity Set, profiling panel (AID 1171). Note: test concentration not given here. Particulars: A549 viability, higher = more signal, called active from +8 up or from −8 down. Background: Resazurin is reduced to fluorescent resorufin, in cell work by metabolically active cells.
Test [11] can be described thus: resazurin metabolic signal in HepG2 cells – cell-based, resazurin fluorescence, 24 h, PK04 Diversity Set, profiling panel (AID 1172). Note: test concentration not given here. The following applies: HepG2 viability, higher = more signal.
The nature of test [12]: budding yeast growth changes without added modifier – OD600, strain BY4716, 24 h, basal condition, primary screen (AID 1173). Particulars: S. cerevisiae BY4716 growth, OD600, 24 h; higher = more signal, called active from +8 up or from −8 down.
Test [13] can be described thus: viability profiling in MM1S myeloma cells – cell-based, resazurin fluorescence, basal, 24 h, PK04 Diversity Set, profiling panel (AID 1174). Note: test concentration not given here. The following applies: higher = more signal, called active from +8 up or from −8 down.
The target in test [14] is Dihydroorotate dehydrogenase (quinone), mitochondrial (Plasmodium falciparum (isolate 3D7)) (UniProt Q08210). The test is described as follows: inhibition of P. falciparum DHODH – biochemical, C-terminal His tag, absorbance 600 nm, primary screen (AID 1175).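 Note: recombinant parasite enzyme with a five histidine tag at its C terminus; test concentration not given here.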 Particulars: PfDHODH enzyme, DCIP absorbance 600 nm; higher = more signal, called active from +8 up or from −8 down.

Test [15] in a line: inhibition of PAO1 biofilm formation – strain PAO1, LB-PBS medium, absorbance 600 nm, primary screen (AID 1176). Note: test concentration not given here. Particulars: P. aeruginosa PAO1 growth/biofilm, A600, 12 h; higher = more signal.
A short description of test [16]: growth modulation of vineyard yeast isolate – strain RM11-1a, OD600, basal, 24 h, primary screen (AID 1177).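 Note: cultures grown under basal conditions with no added stressor; test concentration not given here.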 The following applies: S. cerevisiae RM11-1a growth, OD600, 24 h; higher = more signal, called active from +8 up or from −8 down.
Test [17] in a line: growth of efflux-deficient E. coli DRC39 – strain DRC39, OD650, 24 h, E. coli filamentation inducers, primary screen (AID 1178).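 Note: growth measured as culture turbidity by optical density at 650 nm; test concentration not given here.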 Particulars: E. coli DRC39 acrAB, higher = more signal, called active from +8 up or from −8 down.
Test [18] can be described thus: growth of efflux-deficient E. coli DRC39 – strain DRC39, OD650, 48 h, E. coli filamentation inducers, primary screen (AID 1179).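 Note: screen aims at cell division blockers that make cells filament.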 Particulars: E. coli DRC39 delta-acrAB growth, higher = more signal, called active from +8 up or from −8 down.
Test [19] can be described thus: viability profiling in RPMI8226 myeloma cells – cell-based, resazurin fluorescence, basal, 24 h, PK04 Diversity Set, profiling panel (AID 1180).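 Note: RPMI8826 multiple myeloma cell line at 5000 cells per well; test concentration not given here.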 Particulars: higher = more signal.
Test [20] addresses E3 ubiquitin-protein ligase XIAP (Homo sapiens) (UniProt P98170). The experiment in a line: small molecules binding XIAP protein – biophysical, small-molecule microarray, fluorescence 635 nm, primary screen (AID 1181).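 Note: score merges 667 nm emission and signal to noise over triplicate slides.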 The following applies: higher = more signal.

Calls of active or inactive are those of the source. Unless noted, the rule behind the calls is not given here.

Our source for the z-score and composite z-score values is PubChem BioAssay.

Sequence of Dihydroorotate dehydrogenase (quinone), mitochondrial (Plasmodium falciparum (isolate 3D7)) (Q08210 whole entry, looked up): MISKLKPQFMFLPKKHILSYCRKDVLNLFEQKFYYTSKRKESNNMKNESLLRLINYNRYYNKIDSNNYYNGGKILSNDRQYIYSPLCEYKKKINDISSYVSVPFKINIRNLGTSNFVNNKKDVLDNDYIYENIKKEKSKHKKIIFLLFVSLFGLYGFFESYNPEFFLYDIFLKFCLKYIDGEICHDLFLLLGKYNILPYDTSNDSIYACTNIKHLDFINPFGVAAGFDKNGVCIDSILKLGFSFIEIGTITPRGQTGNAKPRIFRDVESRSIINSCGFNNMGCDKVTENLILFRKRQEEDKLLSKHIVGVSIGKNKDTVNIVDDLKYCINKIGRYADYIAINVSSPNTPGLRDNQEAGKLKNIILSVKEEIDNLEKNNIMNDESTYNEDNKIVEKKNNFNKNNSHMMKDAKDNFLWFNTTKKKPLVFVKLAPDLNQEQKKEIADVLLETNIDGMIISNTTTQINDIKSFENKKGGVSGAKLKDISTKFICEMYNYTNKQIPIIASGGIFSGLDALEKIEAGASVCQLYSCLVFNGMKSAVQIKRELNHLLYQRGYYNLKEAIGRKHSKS
Sequence of E3 ubiquitin-protein ligase XIAP (Homo sapiens) (P98170 whole entry, looked up): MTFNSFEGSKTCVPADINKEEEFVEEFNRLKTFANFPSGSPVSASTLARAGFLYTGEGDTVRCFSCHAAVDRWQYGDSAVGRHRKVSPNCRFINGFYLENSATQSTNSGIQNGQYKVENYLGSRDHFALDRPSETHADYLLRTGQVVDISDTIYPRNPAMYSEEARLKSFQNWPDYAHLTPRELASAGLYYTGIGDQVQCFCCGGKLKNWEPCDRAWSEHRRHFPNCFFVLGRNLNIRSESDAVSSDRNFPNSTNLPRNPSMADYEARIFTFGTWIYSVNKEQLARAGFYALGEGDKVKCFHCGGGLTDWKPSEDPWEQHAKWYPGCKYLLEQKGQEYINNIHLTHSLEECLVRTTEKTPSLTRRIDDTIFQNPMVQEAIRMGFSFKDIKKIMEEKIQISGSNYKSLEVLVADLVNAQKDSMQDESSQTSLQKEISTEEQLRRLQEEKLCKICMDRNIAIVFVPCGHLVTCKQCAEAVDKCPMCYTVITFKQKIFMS

Consider `CCOC(=O)C[C@H]1[C@H](OC(=O)c2ccccc2-c2ccccc2)[C@@H](NC(=O)c2ccc3ccccc3n2)c2cc(OCCCO)ccc2N1C(=O)c1ccccc1`, for which the z-score in test [1] was 0.198; in [2], 0.197; in test [3], 0.305; in test [4], -0.295; in [5] it was -0.0468; in test [6], 0.549. Besides, the z-score in [7] was -0.178 (inactive); in test [8], -0.707; in test [9], 0.625; in test [10], 0.143 (inactive); in [11], -0.412; in test [12], 1.16 (inactive). The z-score in test [13] is -0.042 (inactive); in test [15], -0.165 (inactive); in test [16] it was 1.01 (inactive); in test [17], -0.745 (inactive); in test [18] it was -0.916 (inactive); in test [19] it was 0.303. For the same compound, the composite z-score was 0.742 (inactive) in [14] and 0.0153 in test [20].

As for `CO[C@H]1O[C@H](CO)[C@@H](OC(=O)Nc2ccc(C#N)cc2)[C@@H]2OC(=O)[C@H](Cc3cccc(Br)c3)C/C=C/C[C@@H](Cc3cccc(Br)c3)C(=O)O[C@@H]12`, the z-score in [1] was 1.31; in test [2] it was 0.685; in [3], 1.29; in test [4] it was -1.71; in test [5], -0.487; in test [6] it was 1.73. The z-score was 1.74 (inactive) in [7]; -0.579 in [8]; -0.935 in test [9]; -2.28 (inactive) in [10]; -1.39 in [11]; -0.253 (inactive) in test [12]. The z-score in [13] is -3.14 (inactive); in test [15] it was 1.23 (inactive); in test [16], 0.99 (inactive); in test [17], 0.295 (inactive); in test [18], 0.432 (inactive); in [19] it was -2.37. Also, the composite z-score is -0.631 (inactive) in [14] and -0.355 in [20].

As for `CCOC(=O)C=Cc1ccccc1O`, the z-score in test [1] is -0.759; in [2], 0.234; in [3], -0.944; in test [4], 0.226; in test [5], -0.529; in test [6], -0.503. The z-score in test [7] is -0.35 (inactive); in [8], -0.986; in test [9], -1.64; in test [10], 0.0931 (inactive); in test [11] it was -0.193; in test [12], -9.29 (active). Moreover, the z-score in [13] was -0.056 (inactive); in test [15] it was 0.0236 (inactive); in [16] it was -8.46 (active); in [17], -0.0367 (inactive); in test [18] it was -0.276 (inactive); in [19], -0.234. Besides, the composite z-score was -0.576 (inactive) in test [14] and 0.125 in [20].

In the case of `CCOC(=O)C1=CC[C@@H](c2ccccc2)N(S(=O)(=O)c2ccc(C)cc2)[C@H]1c1cccc(OC)c1`, the z-score was -0.716 in test [1]; -1.41 in test [2]; -0.0906 in [3]; -0.247 in test [4]; -0.907 in [5]; 2.94 in test [6]. Besides, the z-score was -0.293 (inactive) in test [7]; 0.505 in test [8]; -1.35 in [9]; 0.776 (inactive) in [10]; 0.0088 in [11]; 2.25 (inactive) in test [12]. The z-score was -0.387 (inactive) in test [13]; 0.325 (inactive) in test [15]; 1.21 (inactive) in [16]; -0.577 (inactive) in [17]; 0.244 (inactive) in test [18]; -1.22 in [19]. Further, the figures for the composite z-score in [14] and in test [20] were -0.777 (inactive) and -0.022, respectively.

Regarding `C=C[C@@H](OC)[C@H](OC(=O)Nc1ccc(OC)cc1)c1ccc(OC)c(O)c1`, the z-score in test [1] is -0.464; in [2], 0.605; in test [3], -0.192; in test [4], -0.0794; in test [5], 1.05; in test [6], -0.733. Besides, the z-score in test [7] is 0.141 (inactive); in test [8], 0.616; in test [9], 0.454; in [10], 0.376 (inactive); in test [11], 0.358; in test [12] it was -1.19 (inactive). Also, the z-score is -0.143 (inactive) in test [13]; 0.295 (inactive) in [15]; 0.445 (inactive) in test [16]; 0.724 (inactive) in [17]; 0.367 (inactive) in test [18]; 0.185 in [19]. Further, the composite z-score is -0.0589 (inactive) in test [14] and 0.431 in [20].

As for `COC(=O)c1c2oc(c1C(=O)OC)C(=O)N1CCC[C@H]1Cn1nncc1CN(Cc1ccccc1)C(=O)N[C@H](CO)CC2`, the z-score was -0.0989 in [1]; -0.723 in [2]; 0.436 in test [3]; 0.829 in test [4]; 0.394 in test [5]; 0.488 in [6]. The z-score in test [7] was 0.172 (inactive); in [8], -0.136; in test [9], -0.882; in [10], 0.744 (inactive); in [11], 0.744; in [12] it was -3.62 (inactive). The z-score in test [13] was -0.0795 (inactive); in test [15], -0.0513 (inactive); in test [16] it was 0.738 (inactive); in test [17], 0.663 (inactive); in test [18] it was 0.836 (inactive); in test [19] it was 0.343. For the same compound, the composite z-score was 0.453 (inactive) in [14] and -0.0832 in test [20].

For the compound `COc1ccc(C(=O)Nc2cccc(CN3C(=O)[C@]4(O[C@H](CCn5cc([C@H](O)c6ccccc6)nn5)[C@@H]([Si](C)(C)c5ccc(OC)cc5)[C@@H]4C)c4ccccc43)c2)cc1`, the z-score in test [1] was -1.17; in test [2] it was 0.408; in test [3], -2.1; in [4], -3.03; in test [5] it was -2.99; in [6], 2.27. For the same compound, the z-score was -0.386 (inactive) in test [7]; -0.989 in [8]; -1.12 in test [9]; -2.56 (inactive) in test [10]; -2.58 in test [11]; -1.18 (inactive) in test [12]. Also, the z-score is -5.94 (inactive) in [13]; 1.86 (inactive) in test [15]; 0.99 (inactive) in [16]; -0.409 (inactive) in test [17]; -0.389 (inactive) in [18]; -5.61 in test [19]. Further, the composite z-score in test [14] is -0.512 (inactive); in test [20], 0.0589.
